Data on seven compounds can be found in PubChem BioAssay (Tox21).

Inconclusive results are not listed. The source made the active and inactive calls. Unless noted, calls come from the whole dose curve; as a rule, active = well fitted curve in the direction sought with a large enough effect in the repeat runs; inconclusive = weak or mixed curves; inactive = no such curve, though single readings can be large; an effect the other way counts as inactive or inconclusive.

Assay [1] is described as follows: A CellTox Green Cytotoxicity Assay to monitor cytotoxicity in HEK293 cells - 32 hour (AID 1224881). Note: nearly all actives have a fitted effect of over 40% in size. Note: potency is the fitted concentration of half-maximal effect. The essentials: (§1)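 Nonlytic real-time cytotoxicity: HEK293 + CellTox Green reagent plated, 5 h preincubation, pintool compound addition (23 nL in DMSO), 37 C for 40 h, fluorescence measured at successive time points.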
Assay [2] is described as follows: A CellTox Green Cytotoxicity Assay to monitor cytotoxicity in HepG2 cells - 0 hour (AID 1224882). Note: nearly all actives have a fitted effect of over 35% in size. The essentials:
(§2)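 Read-out is fluorescence of a cyanine dye excluded from live cells that stains DNA of dead HepG2 cells, with signal proportional to cytotoxicity. Plates were read at 0, 8, 16, 24, 32 and 40 h after compound addition.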

Assay [3] can be described thus: A CellTox Green Cytotoxicity Assay to monitor cytotoxicity in HepG2 cells - 32 hour (AID 1224883). Note: nearly all actives have a fitted effect of over 50% in size. Note: potency is the fitted concentration of half-maximal effect. The essentials:
as §2

Assay [4] in a line: A CellTox Green Cytotoxicity Assay to monitor cytotoxicity in HEK293 cells - 8 hour (AID 1224884). Note: nearly all actives have a fitted effect of over 35% in size. The essentials:
as §1

Assay [5] is described as follows: qHTS RealTime-Glo MT Cell Viability Assay in HepG2 cells - 16 hour (AID 1224885). Note: nearly all actives have a fitted effect of over 50% in size. Note: potency is the fitted concentration of half-maximal effect. The essentials:
(§3)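 Cells + NanoLuc/prosubstrate dispensed (600 cells/well) → 5 h at 37 C/5% CO2 → compounds in DMSO transferred → 40 h incubation at 37 C, luminescence read at 0, 8, 16, 24, 32, 40 h.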

Assay [6] in a line: qHTS RealTime-Glo MT Cell Viability Assay in HEK293 cells - 8 hour (AID 1224887). Note: top concentration of the series differs between compounds; nearly all actives have a fitted effect of over 50% in size. The gist of the method:
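Cells were seeded together with NanoLuc luciferase and a prosubstrate that viable cells reduce to a luciferase substrate. After a 5 h incubation at 37 C/5% CO2, compounds were added and luminescence was measured repeatedly during 40 h of treatment.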

The nature of assay [7]: A CellTox Green Cytotoxicity Assay to monitor cytotoxicity in HEK293 cells - 16 hour (AID 1224888). Note: nearly all actives have a fitted effect of over 35% in size. The gist of the method: as §1
A short description of assay [8]: qHTS RealTime-Glo MT Cell Viability Assay in HepG2 cells - 0 hour (AID 1224889). Note: nearly all actives have a fitted effect of over 50% in size. Note: potency is the fitted concentration of half-maximal effect. The gist of the method: as §3
For orientation: qHTS replaces the single test concentration by a dilution series.

Assay [9] in a line: A CellTox Green Cytotoxicity Assay to monitor cytotoxicity in HepG2 cells - 8 hour (AID 1224890). Note: nearly all actives have a fitted effect of over 45% in size. Note: potency is the fitted concentration of half-maximal effect. The essentials:
as §2

A short description of assay [10]: qHTS assay to identify small molecule antagonists of the estrogen receptor alpha (ER-alpha) signaling pathway using the BG1 cell line in the presence of 0.1 nM 17-beta-estradiol - cell viability counter screen (AID 1259241). Note: nearly all actives have a fitted effect of over 40% in size. The gist of the method: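 Cytotoxicity counter-screen: live-cell protease activity measured by fluorescence (30 min reagent step) in the same wells. Cells were VM7Luc4E2 with endogenous ER-alpha and ERE-driven luciferase, treated 22 hr at 37C alongside 0.1 nM 17beta-estradiol final.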

Assay [11] can be described thus: qHTS assay to identify small molecule antagonists of the androgen receptor (AR) signaling pathway using the MDA cell line in the presence of 0.5 nM R1881 - cell viability counter screen (AID 1259242). Note: nearly all actives have a fitted effect of over 45% in size. The gist of the method: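 Counter screen for cytotoxicity run in the same wells as the AR antagonist reporter screen: MDA-kb2 cells were treated 16 hr with test compounds and 0.5 nM R1881, then live-cell protease activity was measured by fluorescence.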

Assay [12] has as its target Estrogen receptor (Homo sapiens) (UniProt P03372). In words: qHTS assay to identify small molecule antagonists of the estrogen receptor alpha (ER-alpha) signaling pathway using the BG1 cell line in the presence of 0.1 nM 17-beta-estradiol (AID 1259244). Note: nearly all actives have a fitted effect of over 50% in size. The gist of the method:
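Cells: VM7Luc4E2, endogenous ER-alpha, 4x ERE-luc stable. Pre-culture 5 d, phenol red-free, charcoal-stripped FBS. Plated 24 h, compound + E2 0.1 nM final, 22 h 37C/5% CO2. Readout ONE-Glo luminescence.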

Assay [13] can be described thus: qHTS assay to identify small molecule phospholipidosis (PLD) inducers (AID 1259344; active = well fitted curve in the direction sought with a large enough effect; an effect the other way counts as inactive or inconclusive). The essentials: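 HepG2 cells on collagen I, attached 4 h at 37 C, were co-treated with compound and LipidTOX Red dye for 24 h at 37 C, then fixed with paraformaldehyde plus Hoechst 33342 and imaged by high-content microscopy for phospholipid accumulation.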
Assay [14] can be described thus: qHTS assay to identify small molecule HDAC inhibitors (AID 1259364). Note: top concentration of the series differs between compounds; nearly all actives have a fitted effect of over 45% in size. The essentials: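 Luminescence from a cell-permeant luminogenic class I/II HDAC substrate reports endogenous deacetylase activity in intact HCT-116 cells treated with compounds for 2 h.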
The nature of assay [15]: qHTS assay to identify small molecule HDAC inhibitors - cell viability counter screen (AID 1259365). The gist of the method: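 CellTiter-Glo luminescence (30 min, room temperature) reported viability after a 2 h compound exposure at 37 C. Cells: wild-type HCT-116, 1,500 per well, seeded the night before.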
Assay [16] is described as follows: qHTS assay to identify small molecule agonists of the sonic hedgehog signaling (Shh) pathway - cell viability counter screen (AID 1259366). Note: nearly all actives have a fitted effect of over 50% in size. Note: potency is the fitted concentration of half-maximal effect. The essentials: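 Cytotoxicity counter screen: CellTiter-Fluor reagent added after 23 h compound exposure, then 1 h at 37C and fluorescence read. Cells were 3T3 Gli1-Luc, seeded 2,000 per well and dosed 4 h post-plating.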

Assay [17] can be described thus: qHTS assay to identify small molecule antagonists of the sonic hedgehog signaling (Shh) pathway - cell viability counter screen (AID 1259367). Note: nearly all actives have a fitted effect of over 55% in size. Note: potency is the fitted concentration of half-maximal effect. The gist of the method: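 NIH/3T3-derived Gli1-Luc reporter cells (2,000 per well) rested 4 hr at 37 C, then received DMSO compounds plus conditioned medium. After 23 hr of treatment, CellTiter-Fluor was added for 1 hr at 37C and fluorescence read.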

The nature of assay [18]: qHTS assay to identify small molecule agonists of the sonic hedgehog signaling (Shh) pathway (AID 1259368; calls by dose curve;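 note: NIH/3T3-derived 3T3Gli1-Luc cells carrying a stable Gli1-driven firefly luciferase reporter; series mostly up to about 92 µM; nearly all actives have a fitted effect of over 15% in size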). The essentials:
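3T3Gli1-Luc (NIH/3T3 clone, stable Gli1-Luc); 4 hr pre-incubation, then cpd in DMSO 24 hr, 37 C/5% CO2; luciferase reagent 30 min RT; luminescence.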

Assay [19] can be described thus: qHTS RealTime-Glo MT Cell Viability Assay in HEK293 cells - 24 hour (AID 1224886). Note: nearly all actives have a fitted effect of over 50% in size. Note: potency is the fitted concentration of half-maximal effect. The gist of the method:
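Tox21 10K qHTS, HEK293, 600 cells/well, RealTime-Glo reagent co-dispensed with cells; 5 h preincubation, compound by pintool, 37 C, luminescence at 0–40 h.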

Assay [20] concerns the target Androgen receptor (Homo sapiens) (UniProt P10275). In words: qHTS assay to identify small molecule antagonists of the androgen receptor (AR) signaling pathway using the MDA cell line in the presence of 0.5 nM R1881 (AID 1259243). Note: nearly all actives have a fitted effect of over 50% in size. The gist of the method:
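Luciferase luminescence is the read-out: compounds are tested for suppressing 0.5 nM R1881-driven MMTV reporter activity in MDA-kb2 cells after 16 hr at 37C.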

Chain of Estrogen receptor (Homo sapiens) (P03372 whole entry, looked up): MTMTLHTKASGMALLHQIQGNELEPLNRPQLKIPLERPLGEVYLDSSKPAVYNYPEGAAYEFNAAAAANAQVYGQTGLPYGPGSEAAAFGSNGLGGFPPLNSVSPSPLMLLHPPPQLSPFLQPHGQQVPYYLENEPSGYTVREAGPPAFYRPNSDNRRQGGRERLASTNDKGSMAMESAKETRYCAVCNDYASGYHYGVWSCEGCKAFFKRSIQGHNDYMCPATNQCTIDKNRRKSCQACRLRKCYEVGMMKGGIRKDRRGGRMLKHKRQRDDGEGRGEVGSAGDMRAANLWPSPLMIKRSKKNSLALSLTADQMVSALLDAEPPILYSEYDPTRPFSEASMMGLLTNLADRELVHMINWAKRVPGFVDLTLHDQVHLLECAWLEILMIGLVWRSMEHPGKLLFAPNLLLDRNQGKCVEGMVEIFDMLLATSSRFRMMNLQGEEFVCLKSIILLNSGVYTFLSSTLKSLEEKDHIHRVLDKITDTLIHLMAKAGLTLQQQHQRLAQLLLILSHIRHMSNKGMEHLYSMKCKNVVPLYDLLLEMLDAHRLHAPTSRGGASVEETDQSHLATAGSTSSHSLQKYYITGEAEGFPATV
Chain of Androgen receptor (Homo sapiens) (P10275 whole entry, looked up): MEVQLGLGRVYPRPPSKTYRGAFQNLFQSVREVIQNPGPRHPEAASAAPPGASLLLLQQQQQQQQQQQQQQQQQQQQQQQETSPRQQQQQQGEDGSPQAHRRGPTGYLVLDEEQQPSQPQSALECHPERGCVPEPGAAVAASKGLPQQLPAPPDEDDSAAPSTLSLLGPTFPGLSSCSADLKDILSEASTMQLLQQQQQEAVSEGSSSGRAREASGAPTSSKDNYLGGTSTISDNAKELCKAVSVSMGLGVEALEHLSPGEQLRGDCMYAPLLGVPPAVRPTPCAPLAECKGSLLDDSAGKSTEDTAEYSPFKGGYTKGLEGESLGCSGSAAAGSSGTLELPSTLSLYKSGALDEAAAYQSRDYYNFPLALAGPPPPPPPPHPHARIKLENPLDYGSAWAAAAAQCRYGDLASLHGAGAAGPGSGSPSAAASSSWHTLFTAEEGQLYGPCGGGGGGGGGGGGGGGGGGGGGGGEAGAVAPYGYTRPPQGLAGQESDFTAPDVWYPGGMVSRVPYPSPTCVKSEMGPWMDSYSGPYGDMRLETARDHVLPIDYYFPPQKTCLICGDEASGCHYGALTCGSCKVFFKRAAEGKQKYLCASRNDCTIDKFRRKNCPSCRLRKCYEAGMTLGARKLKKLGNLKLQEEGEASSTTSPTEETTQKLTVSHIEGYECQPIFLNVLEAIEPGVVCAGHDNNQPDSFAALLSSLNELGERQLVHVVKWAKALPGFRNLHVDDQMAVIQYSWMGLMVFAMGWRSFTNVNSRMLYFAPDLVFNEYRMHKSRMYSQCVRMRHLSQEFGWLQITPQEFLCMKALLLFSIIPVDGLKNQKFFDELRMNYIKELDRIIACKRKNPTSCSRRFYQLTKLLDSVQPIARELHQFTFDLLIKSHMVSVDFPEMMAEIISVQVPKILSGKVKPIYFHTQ

In the case of `CCOC(=O)C1=C(C)NC(C)=C(C(=O)OC)C1c1cccc(Cl)c1Cl` (configuration not stated), the Potency result in assay [1], in [2], in assay [3], in assay [4], in assay [6] and in [7] was “inactive” each time. In addition, the Potency entry in assay [9], in [10], in [11], in assay [12], in assay [13] and in [14] was “inactive” throughout. Moreover, the Potency result in assay [15], in [16], in [17] and in assay [18] was “inactive” in each case. Also, the Potency in assay [5] is 19 µM (active); in assay [8], 6.74 µM (active).

Take `CC1(C)O[C@@H]2C[C@H]3[C@@H]4C[C@H](F)C5=CC(=O)C=C[C@]5(C)[C@H]4[C@@H](O)C[C@]3(C)[C@]2(C(=O)CO)O1`: the Potency result in assay [1], in assay [2], in assay [3], in assay [4], in assay [5] and in [6] was “inactive” throughout. For the same compound, the Potency entry in [7], in assay [9], in assay [10], in [11], in [12] and in [13] was “inactive” in each case. Also, the Potency result in assay [14], in [15], in assay [16], in assay [17] and in [18] was “inactive” each time.

`CCCCN(CCN(CCCC)C(=O)N1CCOCC1)C(=O)N1CCOCC1`: the Potency result in assay [1], in assay [2], in assay [4], in assay [5], in [19] and in assay [6] was “inactive” throughout. The Potency result in [7], in assay [8], in [9], in assay [10], in [11] and in assay [20] was “inactive” throughout. In addition, the Potency entry in assay [12], in [14], in assay [15], in [16] and in assay [18] was “inactive” in each case. Also, in assay [17], the Potency was 26.6 µM (active).

On to `CN1C(C(=O)Nc2ccccn2)=C(O)c2sccc2S1(=O)=O`, for which the Potency entry in assay [1], in assay [2], in [3], in assay [5], in assay [19] and in [6] was “inactive” each time. The Potency entry in [7], in [8], in [9], in assay [10], in assay [11] and in assay [12] was “inactive” each time. The Potency result in assay [14], in assay [15], in assay [16], in [17] and in [18] was “inactive” in each case.

Turning to `C=CCc1ccccc1OCC(O)CNC(C)C` (configuration not stated), the Potency entry in [1], in assay [2], in assay [4], in assay [5], in [19] and in assay [6] was “inactive” each time. The Potency entry in assay [7], in assay [8], in assay [9], in assay [11], in [20] and in assay [13] was “inactive” in each case. Moreover, the Potency entry in assay [14], in assay [15], in assay [16], in [17] and in assay [18] was “inactive” throughout.

`CCN(CC)CCNC(=O)COc1ccc(OC)cc1`: the Potency entry in [1], in [2], in assay [3], in assay [5], in assay [19] and in assay [6] was “inactive” throughout. In addition, the Potency result in [8], in assay [10], in assay [11], in [12], in assay [13] and in [14] was “inactive” throughout. In addition, the Potency result in assay [15], in [16], in assay [17] and in assay [18] was “inactive” throughout.

On to `OCCN1CCN(CCCN2c3ccccc3Sc3ccc(Cl)cc32)CC1`, for which the Potency was 26.8 µM (active) in [1]; 16.9 µM (active) in [3]; 23.9 µM (active) in assay [5]; 23.9 µM (active) in [19]; 23.9 µM (active) in assay [9]; 13.3 µM (active) in [16]. Moreover, the Potency in assay [17] is 13.3 µM (active). The Potency result in assay [2], in assay [10], in assay [11], in [12], in [14] and in [15] was “inactive” throughout. In assay [18], the Potency entry is “inactive”.
